Drawing on PubChem BioAssay AID449762 (Southern Research Specialized Biocontainment Screening …, 2010), this text covers inhibition for 92 compounds.

Where “and” joins values, the source holds several entries; their conditions need not be identical. Equal entries are not always repeated. In all, about 330,000 compounds went through this assay and about 1,900 (0.58%) were called active. About 4% were inconclusive and are not listed. Cut-off read from the data, not from the text of the source: inconclusive = inhibition above about 70% without an active follow-up result; inactive = below that. These entries were drawn from the full list. Potency and affinity values are given separately.

The nature of this assay: M. tuberculosis growth inhibition, HTS (AID 449762).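 Note: bacterial growth assessed after seven days of incubation.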 The note with it: M. tuberculosis H37Rv growth inhibition, 7H9 media; at 25 µM; hits give high values.
Broadly, the inhibition is the relative decrease from the control value, in per cent. Take `Cc1ccc2c(c1)C1(OCCCO1)C(=O)N2CC#N`: the inhibition is -7.17% (inactive).
The result for `O=S(=O)(Cc1cc(N2CCOCC2)nc(-c2ccccn2)n1)c1ccccc1` reads 5.9% (inactive); that for `Cc1nc(CSc2ccc(Cl)cc2)cc(N2CCOCC2)n1`, 0.76% (inactive); that for `COc1c(C)cc(C(=O)C2CCCN(C(=O)c3cc(C)n(C)n3)C2)cc1C` (configuration not stated), 5.63% (inactive).
As for `CCOC(=O)c1c(NC(=O)/C=C\C(=O)O)sc(C)c1-c1ccccc1`, the figure is -6.71% (inactive); as for `CCOC(=O)c1c(NC(=O)CCN2CCOCC2)sc(C)c1-c1ccccc1`, 3.54% (inactive); as for `COc1cc(/C=N/c2oc(C)c(C)c2C#N)cc(Br)c1O`, 12% (inactive).
The result for `COCCN(C(=O)COC(=O)CCC(=O)c1ccc(Cl)cc1)c1c(N)n(Cc2ccccc2)c(=O)[nH]c1=O` reads -11.3% (inactive); that for `Cc1csc(NC(=O)CSc2ccc(-c3ccccc3)nn2)n1`, 1.71% (inactive).
In the case of `Cc1cc(NC(=O)CSc2ccc(-c3ccccc3)nn2)no1`, the inhibition was -8.31% (inactive).
As for `COCCNC(=O)c1noc2c1CCc1cc(OC)ccc1-2`, the figure is 3.34% (inactive); as for `O=C(Nc1ccc(C(F)(F)F)cc1)c1ccc(NC(=O)C2CCCO2)cc1` (configuration not stated), -5.77% (inactive).
In the case of `Cc1cccc2sc(NNC(=O)C3=COCCO3)nc12`, the inhibition is 2.71% (inactive).
The result for `CCOC(=O)N1CCN(C(=O)c2cccc(S(=O)(=O)Nc3ccc(Br)cc3)c2)CC1` reads 8.88% (inactive).
The result for `CC(NCC(O)COc1ccc2ccccc2c1)c1ccccc1` (configuration not stated) reads 9.15% (inactive); that for `CCOC(=O)c1nn(-c2ccc(C)cc2)c(=O)cc1OCC(=O)Nc1ccc(OC)cc1`, 8.61% (inactive); that for `COC(=O)C(C)n1nc(C)n(-c2ccc(C)cc2)c1=O` (configuration not stated), -0.27% (inactive).
As for `Cc1cc(NC(=O)c2cncc(Br)c2)ccc1NC(=O)c1cc2ccccc2o1`, the figure is 6.1% (inactive); as for `CCC(=O)Nc1ccc(NC(=O)c2ccc3ccccc3c2)cc1`, -4.7% (inactive); as for `O=S1(=O)CCOC[C@H](c2ccccc2)N1Cc1ccccc1F`, 1.26% (inactive).
For the compound `CNC(C)C#Cc1ccc2c(=O)c3ccccc3oc2c1` (configuration not stated), the inhibition is 30% (inactive).
As for `CNC(C)C#Cc1ccc2c(=O)c3cc(C)c(C)cc3oc2c1` (configuration not stated), the figure is 1.51% (inactive); as for `CC(C)(C)OC(=O)C[C@@H]1C/C=C\C[C@@H](CC(=O)N(CCO)Cc2ccccc2)C(=O)NC[C@@H](c2ccccc2)OC1=O`, 4.78% (inactive); as for `CCCCN(C(=O)CC1CCCC1)c1c(N)n(CCCC)c(=O)[nH]c1=O`, -14.4% (inactive).
The result for `O=C(NCC1CCCO1)C1c2ccccc2Oc2ccccc21` (configuration not stated) reads -7.07% (inactive); that for `Cc1ccc(N(CC(=O)N2CCc3ccccc3C2)S(C)(=O)=O)cc1`, -1.47% (inactive); that for `COc1c(Cl)cnn(-c2ccccc2)c1=O`, 6.51% (inactive).
On to `COc1cc(Cl)nn(-c2ccccc2)c1=O`, for which the inhibition was -13.2% (inactive).
As for `Cn1c(=O)cc(OCC(=O)NCCCN2CCN(c3cccc(Cl)c3)CC2)c2ccccc21`, the figure is 1.78% (inactive).
Turning to `C=CCNc1nc(C(=O)OCC(=O)c2ccc(F)cc2)cs1`, the inhibition was -9.37% (inactive).
The result for `CCN(C(=O)Cc1c(C(=O)O)n(C)c2ccccc12)c1cc(OC)ccc1OC` reads -7.09% (inactive); that for `C/C=C(\C)C(=O)Nc1cccc(C2=NOC3(C2)C[C@@H](C(N)=O)N(C(=O)c2cc([N+](=O)[O-])cc([N+](=O)[O-])c2C)C3)c1` (some centres not stated), -8.05% (inactive).
For the compound `C/C=C(/C)C(=O)Nc1cccc(C2=NOC3(C2)C[C@H](C(N)=O)N(C(=O)c2ccccc2)C3)c1` (some centres not stated), the inhibition is -2.03% (inactive).
The result for `COc1ccc(N2CC(C(=O)N3CCN(Cc4ccc5c(c4)OCO5)CC3)CC2=O)cc1` (configuration not stated) reads -6.83% (inactive); that for `COc1ccc(/C=C2\CCCC3C2=NN(C(=O)CSc2ncn[nH]2)C3c2ccc(OC)cc2)cc1` (configuration not stated), 8.82% (inactive).
The result for `O=c1cc(CNc2cc(C(F)(F)F)cc(C(F)(F)F)c2)nc2sccn12` reads 3.54% (inactive); that for `COC(=O)CN(c1ccc2c(c1)OCCO2)S(=O)(=O)c1ccccc1`, -5.06% (inactive).
Consider `COc1ccc2c(c1)c(C(C)=O)c(C)n2CCc1ccccc1`, for which the inhibition was -7.55% (inactive).
The result for `CC(=O)c1c(C)n(Cc2ccccc2)c2ccc(O)cc12` reads -1.54% (inactive); that for `Cn1cc(CNC(=O)c2cc(COc3ccc4c(c3)CCCC4)on2)cn1`, 7.16% (inactive); that for `CN(C)c1oc(/C=C/c2ccccc2)nc1C#N`, 2.83% (inactive).
As for `Cc1ccc(C(=O)NC(C)C2CCCO2)o1` (configuration not stated), the figure is -14.8% (inactive).
As for `Cc1ccc(S(=O)(=O)N2CCCCC2C(=O)N2CCN(C)CC2)cc1` (configuration not stated), the figure is -3.69% (inactive).
With `CN(C)c1cccc(/C=C(\C#N)c2ccccc2)c1`, the inhibition is 11.4% (inactive).
As for `CC(C)(C=O)C1=CC(=O)c2ccccc2C1=O`, the figure is -5.62% (inactive).
As for `CC1=CC(=O)c2ccccc2C1=O`, the figure is -6.06% (inactive) and 0.39% (inactive).
As for `COc1ccccc1-n1c(CNC(=O)c2ccco2)nnc1SCC(=O)Nc1cc(C)ccc1C`, the figure is -9.93% (inactive).
For the compound `CCCCCCNc1nc(-c2ccc(OC)cc2)c(CCC(=O)O)s1`, the inhibition is 31% (inactive).
Turning to `Cc1ccc2[nH]c3c(NCc4ccccc4)ncnc3c2c1`, the inhibition is 67.8% (inactive).
`COc1ccc(CNc2ncnc3c2[nH]c2ccccc23)cc1`: the inhibition was 59.2% (inactive).
As for `Fc1ccc2[nH]c3c(NCCN4CCOCC4)ncnc3c2c1`, the figure is 1.25% (inactive); as for `COc1ccc(CCNc2ncnc3c2[nH]c2cc(OC)c(OC)cc23)cc1OC`, -4.75% (inactive).
As for `C=CCn1c(SCC(=O)c2c(N)n(CCC)c(=O)n(C)c2=O)nc2sc(CC)cc2c1=O`, the figure is 0.69% (inactive).
As for `CSc1ccc(/C=C/C(=O)OCC(=O)c2ccc[nH]2)cc1`, the figure is 5.61% (inactive); as for `O=C(O)CC(C(=O)NCc1ccccc1)C1CCCO1` (configuration not stated), -7.82% (inactive).
Consider `COc1cc(NC(=O)c2ccnnc2)cc(C(=O)Nc2cccc(C(F)(F)F)c2)c1`, for which the inhibition was 42.8% (inactive).
As for `COc1cc(NC(=O)c2cnc(N)o2)cc(C(=O)Nc2cccc(C(F)(F)F)c2)c1`, the figure is 2.04% (inactive); as for `Cc1ccc(C)c(N2CCN(S(=O)(=O)c3c(C)[nH]c(C)c3C(=O)N3CCCCC3)CC2)c1`, -4.36% (inactive); as for `Cc1cc(C(=O)COc2ccccc2C(N)=O)c(C)n1C`, -2.03% (inactive).
With `Cc1cc(C(=O)COc2ccccc2C(N)=O)c(C)n1CC1CCCO1` (configuration not stated), the inhibition is -7.82% (inactive).
For the compound `O=C(O)/C=C\C(=O)Nc1ccccc1N1CCN(c2ccccc2)CC1`, the inhibition is -0.24% (inactive).
The result for `O=C(CSc1nnc2c(n1)[nH]c1ccccc12)Nc1ccc2c(c1)OCO2` reads 0.35% (inactive); that for `COc1cc(CC(=O)N/N=C/c2ccc([N+](=O)[O-])cc2)c([N+](=O)[O-])cc1OC`, 2.69% (inactive).
The result for `CCSc1nnc(NC(=O)CCCOc2ccc(C)cc2)s1` reads 1.29% (inactive); that for `CCC(C)NS(=O)(=O)c1ccc(NS(C)(=O)=O)cc1` (configuration not stated), 4.07% (inactive); that for `CCC(C)NC(=S)Nc1ccc(F)cc1` (configuration not stated), -4.81% (inactive).
The result for `O=C(Cc1cccs1)NCc1cccc(CNC(=O)Cc2cccs2)c1` reads 1.18% (inactive); that for `COc1ccc(C2NCc3ccccc3-n3cccc32)cc1` (configuration not stated), -8.78% (inactive); that for `N#Cc1ccc(C(=O)NCCCSc2ccccc2)cc1`, -3.48% (inactive).
As for `CCC(C)N1CC(=O)N2C(c3ccc(OC)cc3OC)c3[nH]c4ccccc4c3C[C@H]2C1=O` (some centres not stated), the inhibition was 6.67% (inactive).
As for `CCOc1ccc(OCCC(=O)OCC(=O)NC2CCCC2)cc1`, the figure is 4.34% (inactive); as for `COc1ccc(-c2csc(NC(C)c3nc4cc(Cl)c(Cl)cc4n3CCCO)n2)cc1` (configuration not stated), 35.7% (inactive); as for `CCCn1c(C(C)Nc2nc(-c3ccc(C)cc3)cs2)nc2cc(Cl)c(N3CCCCC3)cc21` (configuration not stated), 44.2% (inactive).
For `Cc1ccc(CN2CCC(c3cc(-c4cccs4)n[nH]3)CC2)cc1`, the inhibition is 42.8% (inactive).
The result for `CC(C)(C)OC(=O)N1CCC(c2cc(-c3cccs3)n[nH]2)CC1` reads 10.2% (inactive); that for `CCOC(=O)CN1CCC(c2cc(-c3ccc(Cl)cc3)n[nH]2)CC1`, 0.17% (inactive).
As to `COc1ccc(-c2cc(C3CCN(Cc4ccc([N+](=O)[O-])cc4)CC3)[nH]n2)cc1`, the inhibition is 39.6% (inactive).
The result for `COc1ccc(-c2cc(C3CCN(CC(O)C(F)(F)F)CC3)[nH]n2)cc1` (configuration not stated) reads 7.78% (inactive); that for `COc1ccc(OC)c(-c2cc(C3CCN(C(=O)OC(C)(C)C)CC3)[nH]n2)c1`, -1.26% (inactive); that for `CCCCCOc1ccc(CSc2ncn[nH]2)cc1`, 29.4% (inactive).
Consider `COc1cccc(CN2C(=O)C(C)Oc3ccccc32)c1` (configuration not stated), for which the inhibition was -3.69% (inactive).
As for `O=C(CSc1nncc2ccccc12)N1CCOCC1`, the inhibition was -0.48% (inactive).
In the case of `O=C1COc2ccc(S(=O)(=O)CCC(=O)N3CCN(c4ccccc4)CC3)cc2N1`, the inhibition is -9.62% (inactive).
For `O=C(NCCN1CCOCC1)c1ccc(Cl)nc1Cl`, the inhibition is -1.1% (inactive).
As for `CC(c1nc2ccccc2c(=O)[nH]1)N(C)c1ccc2ccccc2c1` (configuration not stated), the inhibition was -13.1% (inactive).
For `CN(CCOc1ccccc1)Cc1nc2cc(Cl)ccc2c(=O)[nH]1`, the inhibition was 58.8% (inactive).
Turning to `CCC(Sc1nc(C)cc(=O)[nH]1)C(=O)Nc1ccc(Cl)cn1` (configuration not stated), the inhibition is -1.49% (inactive).
As to `COc1ccc(CCN(C(=O)c2cccc(F)c2)C2CC(=O)N(c3ccc(OC)cc3)C2=O)cc1` (configuration not stated), the inhibition was 2.05% (inactive).
The result for `CCN(CC(=O)Nc1c(F)cccc1F)C(=O)CCCc1nc2ccccc2c(=O)[nH]1` reads 5.24% (inactive).
The result for `Cc1cccc(CCNC(=O)CC2C(=O)NCCN2CC2CCCCC2)n1` (configuration not stated) reads 0.82% (inactive).
The result for `CCOC(=O)c1c(NC(=O)CSc2nc3ccccc3[nH]2)sc2c1CC(C)(C)NC2(C)C` reads 35.9% (inactive).
For `CCOC(=O)c1c(NC(=O)CSc2ncccn2)sc2c1CC(C)(C)NC2(C)C`, the inhibition is 8.68% (inactive).
